The list is not random: actives were taken first. Their share in the collection is about 3.4%.
MITF primary = inhibitors of human MITF; inhibition, % at 2.6 µM; 650,000 tested, 0.91% active; AlphaScreen MITF homodimerization, bead proximity signal; in the data active means inhibition above about 50%;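 further: 0% = vehicle wells with protein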
FBW7 act = activators of human E3 ligase FBW7. AlphaScreen FBW7–phospho-cyclin E peptide binding, activator screen. normalized activity (activation), % at 26.1 µM. 650,000 tested, 0.13% active; in the data active means normalized activity above about 1.9%;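 further: purified mutant Fbw7 with reduced substrate affinity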
Target sequence (Q969H0 whole entry, looked up): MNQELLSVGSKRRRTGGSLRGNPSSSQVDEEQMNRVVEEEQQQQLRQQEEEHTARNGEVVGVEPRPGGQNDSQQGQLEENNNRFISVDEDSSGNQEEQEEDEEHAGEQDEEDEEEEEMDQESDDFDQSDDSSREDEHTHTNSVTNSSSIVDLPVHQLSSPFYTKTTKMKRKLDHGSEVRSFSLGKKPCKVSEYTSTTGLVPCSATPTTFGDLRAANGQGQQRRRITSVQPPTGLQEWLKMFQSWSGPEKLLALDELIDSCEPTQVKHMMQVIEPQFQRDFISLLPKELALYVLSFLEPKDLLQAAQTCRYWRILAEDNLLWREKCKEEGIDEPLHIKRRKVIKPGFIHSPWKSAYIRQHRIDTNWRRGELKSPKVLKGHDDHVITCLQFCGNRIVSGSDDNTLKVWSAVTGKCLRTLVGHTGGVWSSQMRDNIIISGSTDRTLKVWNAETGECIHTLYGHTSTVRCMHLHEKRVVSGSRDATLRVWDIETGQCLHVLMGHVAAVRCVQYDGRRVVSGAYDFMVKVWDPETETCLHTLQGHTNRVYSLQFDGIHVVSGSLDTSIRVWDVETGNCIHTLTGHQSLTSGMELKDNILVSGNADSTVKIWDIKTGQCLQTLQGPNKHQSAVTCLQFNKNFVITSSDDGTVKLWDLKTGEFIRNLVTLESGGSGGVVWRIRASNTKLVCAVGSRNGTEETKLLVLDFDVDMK
TEAD-YAP inh = TEAD-YAP interaction inhibition; inhibition, % at 9.12 µM; 640,000 tested, 1.4% active; HEK-TIYL cells, TEAD-Gal4/YAP UAS-luciferase luminescence; in the data active means inhibition above about 32%;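 further: 0% = median of test compound wells and 100% = reference inhibitor wells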
GPR151 activ = activates the human receptor GPR151. Q8TDV0. PathHunter beta-arrestin GPR151 cells, luminescence. activation, % at 11.2 µM. 650,000 tested, 1% active. AID 1508602; in the data active means activation above about 4.9%;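 further: 0% = median of compound wells and 100% = cells with positive control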
Starred values were filed as active, the others as inactive.

SMILES | MITF primary | FBW7 act | TEAD-YAP inh | GPR151 activ
Cc1c(-c2ccc(-c3ccccc3)cc2)[n+](CC(=O)c2ccccc2)c2ccccn12 | 7 | 0 | 56* | 1
Cc1ccc(-c2cc3ncc(C#N)c(-c4cccc(C)c4)n3n2)cc1 | 21 | 0 | -1 | -2
Cc1nc(C)n(-c2ccc(Nc3cc(-c4nn(CCc5ccc6c(c5)OCO6)cc4-c4ccccc4)ccn3)cc2)n1 | -5 | 0 | 3 | 2
Cc1sc(NC(=O)c2ccco2)c(C(c2cccnc2)N2CCCCC2)c1C (configuration not stated) | 2 | 0 | 41* | 4
CCOC(=O)c1c(NC(=O)COc2ccc(F)cc2)sc2c1CCCCC2 | -5 | 0 | -4 | -1
Cc1cc(NC(=O)CSc2nnc(-c3ccco3)c(-c3ccco3)n2)no1 | 25 | 0 | 32* | 0
CCN(CC)C(=O)CSc1nc2n[nH]c(C)c2c(=N)n1-c1ccc(Oc2ccccc2)cc1 | 10 | 0 | 42* | 1
COc1ccc(CCNC(=O)c2cccc(Nc3ccc(-n4ccnc4)cc3)n2)cc1 | 4 | 0 | 49* | 0
COc1cc(-c2cnn3ccc(Nc4cc(OC)c(OC)c(OC)c4)nc23)ccc1O | 7 | 0 | 71* | 2
N#CC1=C(N)C(C#N)(C#N)C(c2ccco2)C2CCCC=C12 (configuration not stated) | 11 | 0 | 9 | -1
COCCn1c(=NC(=O)Cc2ccccc2)sc2cc(OC)ccc21 | -13 | 0 | 2 | 0
COc1cc(Nc2cc(N3CCN(C4CCCCC4)CC3)c3noc4c3c2C(=O)c2ccccc2-4)cc(OC)c1OC | 19 | 0 | 0 | 1
Oc1c(Cl)cc(Cl)cc1/C=N/Nc1nc2ccccc2[nH]1 | -22 | 0 | 61* | 0
COc1ccccc1/C=N\N=C(/N)c1ccccn1 | 19 | -1 | 56* | -4
CC(=O)Oc1ccc(/C=c2/sc3nc(=O)c(Cc4ccc(F)cc4)nn3c2=O)cc1 | -1 | 0 | 11 | 1
O=C1CCCC2=C1C(c1cccs1)Nc1ccc(C(=O)c3ccccc3)cc1N2 (configuration not stated) | -3 | 0 | 55* | 0
CCC(C)NC(=O)c1ccc2nc(NC(=O)c3cc([N+](=O)[O-])cc([N+](=O)[O-])c3)sc2c1 (configuration not stated) | 1 | 0 | 9 | 1
Cc1nc2ccccc2n1CC1CCN(CC(=O)Nc2ccc(F)cc2F)CC1 | -7 | 0 | 55* | -1
COc1ccc(C2Oc3ccccc3C3=C2C(c2cccs2)n2ncnc2N3)cc1 (configuration not stated) | 2 | 0 | 38* | 2
Cc1ccc(N2CC(c3nc(-c4ccccc4F)no3)CC2=O)cc1C (configuration not stated) | 28 | 1 | 7 | -1
COc1cccc(/C=N/NC(=O)COc2cc(C)ccc2C(C)C)c1O | 1 | 0 | 57* | 0
Cc1nc(NC2CCN(CC(=O)Nc3cccc(C(F)(F)F)c3)CC2)[nH]c(=O)c1C | 7 | 0 | 6 | 0
Cc1oc(C)c2c(=O)cc(-c3ccc(O)c(O)c3)cc(O)c12 | 87* | -1 | 4 | 0
O=C(c1ccc2nc(N3CCCCC3)sc2c1)N1CCN(Cc2ccccc2)CC1 | 16 | 1 | -11 | 0
CCOC(=O)C1=C(C)N=c2s/c(=C/c3ccc(-c4ccc(C(=O)OCC)cc4)o3)c(=O)n2C1c1ccc(N(C)C)cc1 (configuration not stated) | 3 | 0 | -23 | 0
SMILES | MITF primary | FBW7 act | TEAD-YAP inh | GPR151 activ
COc1ccc(NC(=O)COC(=O)c2ccco2)cc1 | 4 | 0 | 3 | 4
O=C(NNC(=O)c1cccnc1SCc1cccc([N+](=O)[O-])c1)c1ccccn1 | 24 | -1 | 39* | -1
COc1ccc(-c2csc(Nc3cccc(O)c3)n2)cc1 | 12 | 0 | 41* | 1
COc1cccc(-c2nc3n(n2)C(c2ccccc2Cl)C2=C(CCCC2=O)N3)c1 (configuration not stated) | 5 | 0 | 0 | -2
O=C(Nc1cc(=O)[nH]c(=O)[nH]1)c1cccc(Cl)c1 | -5 | 0 | 40* | -2
Cc1nc(C#N)c(N/N=C/c2ccc(N(C)C)cc2)o1 | 3 | 0 | 33* | -2
N#Cc1cc(-c2ccnc(Nc3ccc(N4CCNCC4)cc3)n2)cc(N2CCOCC2)c1 | -3 | -1 | 32* | 0
O=C1N=C(N2CCOCC2)S/C1=C/c1ccc(O)cc1 | 8 | 0 | 47* | 0
COc1ccc(C2C(C(=O)NCc3ccccn3)c3cc(OC)c(OC)cc3C(=O)N2C)cc1OC (configuration not stated) | 6 | 0 | -12 | -1
CN(C)S(=O)(=O)c1ccc(/C(O)=C2/C(=O)C(=O)N(CCN3CCOCC3)C2c2ccccc2)cc1 (configuration not stated) | 11 | 0 | 7 | 0
Cn1nccc1C(=O)N1CCCC(C(=O)Nc2ccc(-c3cccc(F)c3)cc2)C1 (configuration not stated) | 6 | 0 | 24 | 2
CN(C)c1cccc(C(=O)OCC(=O)COC(=O)c2cccc(N(C)C)c2)c1 | -14 | 0 | -10 | 0
CCN(CC)CCNc1ccc(CO)c2sc3ccccc3c(=O)c12 | 12 | 0 | 34* | 2
Oc1ccc(-c2noc(-c3ccc(F)cc3)n2)cc1 | -1 | 0 | 65* | -9
COc1ccc(Cc2nnc(SCC(=O)c3ccc(OC)cc3)n2C)cc1 | 1 | 0 | -2 | 1
COc1cc(Nc2nc(NC3CCN(Cc4ccccc4)CC3)nc3c2ncn3CCN2CCCC2=O)cc(OC)c1OC | 13 | 0 | -10 | -1
Cc1cnc(Nc2ccc(-n3ccnc3)cc2)nc1NCc1cccc(C(F)(F)F)c1 | -10 | 0 | 37* | 0
CCOC(=O)c1c(C)[nH]c(C(=O)C(C)Nc2ccc(OC)c(OC)c2)c1C (configuration not stated) | 42 | 0 | 43* | -2
Cc1ccc(-n2cc(-c3ccccc3)c3c(NCc4ccccc4)ncnc32)cc1 | -2 | 0 | 12 | 0
S=C(NCc1ccncc1)Nc1cccc(Cl)c1 | -14 | 0 | 3 | 1
CCOc1cc(C(=S)N2CCCCC2)ccc1OC(=O)c1ccc(OC)cc1 | -17 | 0 | 4 | -1
O=C(Oc1ccc(-c2ccccc2)cc1)c1cccc2c1NC(C(=O)O)C1CC=CC21 (configuration not stated) | 51* | 0 | -15 | 0
CCCN(C(=O)c1ccccc1)c1c(C)n(C)n(-c2ccccc2)c1=O | -19 | 0 | -15 | -1
Cn1cc(-c2cccc3cnc(Nc4ccc(-n5cnc(N6CCOCC6)n5)cc4)nc23)cn1 | 1 | 0 | 2 | 0
Cn1nnc2cc(NC(=O)Nc3ccccc3F)ccc21 | 2 | 0 | 11 | -3
SMILES | MITF primary | FBW7 act | TEAD-YAP inh | GPR151 activ
O=C(Nc1ccc2oc(-c3ccc4ccccc4c3)nc2c1)c1cccc(Cl)c1Cl | 18 | 1.9* | -11 | -1
O=C(N1CCCCC1)n1nnc2ccccc21 | 2 | 1 | 75* | 0
O=C(OCc1csc(-c2ccccc2)n1)c1cc(=O)c2ccccc2o1 | 8 | 0 | 6 | -1
CC(=O)N1CCOc2cc(S(=O)(=O)N3CC(C)CC(C)C3)ccc21 (configuration not stated) | 9 | 1 | 8 | 0
Cc1ccc(Nc2nc(-c3ccccc3Cl)c3cc(Br)ccc3n2)cc1 | -2 | 0 | 2 | 1
CC1CCN(c2ccc(/C=C(\C#N)c3nc4ccccc4[nH]3)cc2[N+](=O)[O-])CC1 | 13 | 1 | 11 | 1
CCOC(=O)c1c(N)sc(C(=O)Nc2ccc3c(c2)OCO3)c1C | 18 | 0 | 79* | -7
Cn1ccc(C(=O)Nc2nc3c(s2)CCCC3)n1 | 26 | 1 | 46* | -10

Compound activity: PubChem BioAssay, The Scripps Research Institute Molecular Screening Center
